# Compound activity: PubChem, National Center for Advancing Translational Sciences (NCATS)
# Only some compounds are listed: those with a hit (about 21% of all), similar ones and a draw of the others.
# Pf growth 48h: inhibits P. falciparum growth in the first generation, 48 h; P. falciparum luciferase growth in erythrocytes, 48 h; 5.9% of 310,000 active; Potency, µM (top dose mostly 28.7 µM), for inactives: at the top dose activity change, negative = inhibition, most hits filed as inhibitors; note: potency is the fitted concentration of half-maximal effect; % is set by controls: 0 for no effect and ±100 for the full control effect
#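 Erythrocytes infected with P. falciparum carrying an integrated firefly luciferase reporter (2% hematocrit, 0.1% parasitemia final) were exposed to compounds in RPMI 1640 with 0.5% Albumax at 37 C, 5% CO2. Growth inhibition was scored as reduced luminescence.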
# Cycloheximide cs: affects cycloheximide protein synthesis inhibition readout, counter-screen | max response, % | AID 2314 | cell reporter, cycloheximide protein synthesis inhibition counterscreen | 12% of 300,000 active; in the data active = max response mostly above about 13%, no sharp cut-off; inactive = mostly below about 14%; note: read at 38.3 µM for the half of the compounds with a filed dose; 0% is about no effect
# Shiga inhibitor: inhibitors of Shiga toxin in Vero cells. Vero cells, Shiga toxin protein synthesis inhibition reporter. inhibition, % at 38.7 µM. 9.2% of 290,000 active; in the data active = inhibition mostly above about 28%, no sharp cut-off; inactive = mostly below about 43%; note: 0% is about no effect
# Pf growth 96h: P. falciparum growth inhibition at 96 hours; AID 504834; 6.9% of 320,000 active; P. falciparum luciferase reporter growth, 96 h; Potency, µM (series often up to 28.7 µM), without a hit: top-dose activity change, negative = inhibition, hits mostly inhibitors; note: potency is the fitted concentration of half-maximal effect; % is set by controls: 0 for no effect and ±100 for the full control effect
#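 Erythrocytes infected with luciferase-expressing P. falciparum were dispensed at 2% hematocrit and 0.05% parasitemia (final), then incubated with compounds 96 hours at 37 C in 5% CO2. Luminescence after detection reagent addition reported growth.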
# Starred values were filed as active, the others as inactive; ? = inconclusive; . = no result shown. Unless noted, calls come from the whole dose curve; as a rule, active = well fitted inhibition curve with a large enough effect; inconclusive = small, poorly fitted or top-dose-only effect, or another doubt; inactive = no such curve, though single readings can be large or run the other way.
SMILES,Pf growth 48h,Cycloheximide cs,Shiga inhibitor,Pf growth 96h
CCOc1ccc(N2C(=O)c3cccnc3C2=O)cc1,44%,2,-2,1.9µM*
COc1cccc(C(=O)NNS(=O)(=O)c2ccc(C)cc2)c1,?,-1,-8,?
Cc1cc(C)cc(NC(=O)C(OC(=O)c2cc[n+]([O-])cc2)c2ccccc2)c1 (stereo not drawn),-3%,.,.,1%
COc1ccc(C)cc1NC(=O)C(C)N(c1ccc(C)cc1)S(C)(=O)=O (stereo not drawn),?,-4,-6,-8%
CCc1nnc(NC(=O)c2ccc(Br)o2)s1,21%,1,-2,5.9µM*
CCOC(=O)Cc1csc(NC(=O)Cc2ccc(Cl)cc2)n1,-15%,-1,-8,-8%
Cc1ccccc1-c1nc(C#N)c(N2CCC(C)CC2)o1,39%,24*,46*,57%
COc1ccc(SCCc2ccncc2)cc1,17%,-3,-9,8%
O=C(NCc1cccnc1)c1ccc(-c2ccc(Cl)cc2)o1,-15%,16,16,0%
O=C1C2ON(c3ccccc3)C(c3ccncc3)C2C(=O)N1c1ccccc1 (stereo not drawn),11%,-3,-5,.
COc1cc(NC(=O)CSc2nnc(-c3cc(C)on3)o2)cc(OC)c1,-8%,-6,-7,-33%
Cc1ccc(NC(=O)c2noc(C(C)C)c2[N+](=O)[O-])cc1,?,55*,78*,?
CCc1nnc(NC(=O)Nc2ccc(Cl)cc2)s1,?,25*,52*,?
CCOc1ccc2c(c1)c(N=NC(=N)N)c(O)n2C,21%,-1,-11,51%
Cc1ccc(S(=O)(=O)N2CC3CCC2C3)cc1 (stereo not drawn),48%,-1,13,-11%
CCc1cc2cc(C(=O)N3CCN(c4ccccc4)CC3)sc2s1,.,-2,-5,-27%
Cc1cc(Br)ccc1NC(=O)CCSc1ccccc1,8%,16*,48*,34%
CCN1C(=O)[C@H]2[C@@H](c3ccc(C)cc3)N3C(=O)N(c4cccc(C)c4)C(=O)[C@@]3(Cc3ccccc3)[C@H]2C1=O,?,-1,5,?
CCOc1ccc(CC(=O)N2N=C(C)CC2(O)C(F)(F)F)cc1 (stereo not drawn),7%,-3,-3,-7%
COc1ccc(C(=O)Nc2ccc(OC)c(OC)c2)cc1,76%,33*,63*,-2%
CS(=O)(=O)N(CC(=O)NCc1ccncc1)c1ccc(F)c(Cl)c1,-4%,-2,9,?
Cc1cc(C(=O)c2cnc(/N=C/N(C)C)s2)c(F)cc1Cl,20%,9,15,45%
Cc1ccc(NC(=O)c2cc(S(=O)(=O)N3CCCCC3)c[nH]2)cc1C,-11%,-2,-6,?
COc1cccc(C2NC(=O)CCC2[N+](=O)[O-])c1 (stereo not drawn),23%,-4,18,?
O=C(NCc1ccc2c(c1)OCO2)c1cc(=O)[nH]c2ccccc12,-9%,-3,-3,17%
SMILES,Pf growth 48h,Cycloheximide cs,Shiga inhibitor,Pf growth 96h
CCOC(=O)NC(NC(=S)Nc1ccc(OC)cc1)C(Cl)(Cl)Cl (stereo not drawn),-18%,1,-14,?
COC(=O)c1ccc(CN2C(=O)NC(Cc3c[nH]c4ccccc34)C2=O)cc1 (stereo not drawn),-1%,37*,118*,9%
COc1cccc(-c2csc(N3CCN(C(=O)NC45CC6CC(CC(C6)C4)C5)CC3)n2)c1,12µM*,1,8,-24%
CCOc1ccc(OCC)c(NC(=O)CSc2nc3c(c(=O)n(C)c(=O)n3C)n2C(C)C)c1,4.1µM*,1,-20,3.3µM*
CC(=O)Nc1cccc(C(=O)NCCc2ccco2)c1,119%,26*,78*,88%
COc1ccc(N2C(=O)C(C)(C)C2c2c(O)ccc3ccccc23)cc1 (stereo not drawn),8.3µM*,-2,-3,-2%
CCCCN(CCCC)S(=O)(=O)c1ccc(NC(=O)c2cccs2)cc1,.,-5,-8,0.41µM*
Cc1cc(C(=O)NCc2ccc3c(c2)OCO3)ccc1[N+](=O)[O-],1%,25*,23,87%
Cc1ccc(NC(=O)c2ccc(OC(=O)C(C)Oc3ccc(Cl)cc3C)cc2)cc1 (stereo not drawn),66%,43*,61*,?
O=C(O)CCCCCN1C(=O)/C(=C\c2cn(-c3ccccc3)nc2-c2cccs2)SC1=S,?,-1,-9,?
Cc1ccc2oc(C(=O)N3CCC(O)(c4ccccc4)CC3)c(C)c2c1,?,12*,18,10µM*
Nc1nnc(SCc2ccc(F)cc2Cl)s1,26%,31*,47*,.
CC(=O)Nc1ccc(NC(=O)Cc2sc(C)nc2-c2ccc(C)cc2)cc1,-22%,-4,-9,?
CCCC(NC(=O)Cc1c(C)c2c(cc(C)c3c(C)coc32)oc1=O)C(=O)O (stereo not drawn),13%,7,1,33%
CCN(CC(=O)Nc1ccc2c(c1)OCCO2)S(=O)(=O)c1cccs1,.,28*,52*,31%
CCOc1ccc2cc(C3CC(c4ccco4)=NN3S(C)(=O)=O)c(Cl)nc2c1 (stereo not drawn),?,-2,-3,?
Cc1ccc(C2CC(c3cccs3)=NN2C(=O)CSC2=NCCS2)cc1 (stereo not drawn),10µM*,-3,-7,12µM*
COc1cccc(NC(=O)Nc2ccc3c(c2)nnn3C)c1,61%,32*,59*,?
Cc1ccc(C(C[N+](=O)[O-])Sc2ccc(N)cc2)cc1 (stereo not drawn),?,8,11,12µM*
O=S(=O)(c1ccc(SCc2ccc(Br)cc2)nc1)N1CCCCC1,?,.,.,-3%
O=C(COC(=O)c1ccc(CO)cc1)Nc1ccc(OC(F)F)cc1,-16%,2,-9,25%
Cc1cc(NCc2ccco2)nc2cc(O)ccc12,3.3µM*,0,1,5.2µM*
Cc1c(F)cccc1NC(=O)CCCCCC1NC(=O)NC1C (stereo not drawn),-9%,-3,27,-17%
Cc1ccc(-c2nc(-c3cccnc3)sc2CC(=O)Nc2ccc3nc(C)sc3c2)cc1,?,-2,-13,13µM*
Cc1ccc2nc(NC(=O)c3cccs3)sc2c1,75%,25,80,?
O=S(=O)(c1ccc(-c2ccccn2)s1)N1CCC2(CC1)OCCO2,3%,-2,21,-5%
CCn1c(SCC(=O)Nc2nnc(C)s2)nc2c(c1=O)SC(C)C2 (stereo not drawn),?,1,-4,-9%
CCO[C@H]1OC(C(=O)NCc2nc3ccccc3[nH]2)=C[C@@H](c2ccc(C(F)(F)F)cc2)[C@@H]1CCCO,?,-1,17,1.5µM*
Cc1ccc(S(=O)(=O)N(CC(=O)N2CCCCCC2)c2ccccc2)cc1,.,-3,-4,?
CC1CCCCN1C(=O)CSc1nnc2c(n1)[nH]c1ccc(F)cc12 (stereo not drawn),?,-2,-4,-5%
